Assay results published in article PMC5540273 (PLoS ONE, 2017).

Tests used:
Details in all cases: concentration: 1 μM, replicates: in singlicate; n = 1
PCTK2 = system: T1, PCTK2
T1 construct: gene CDK17

PCTK3 = system: T2, PCTK3
T2 construct: gene CDK18

PDGFRA = system: PDGFRA
PDGFRB = system: PDGFRB
PDPK1 = system: PDPK1
PFTAIRE2 = system: PFTAIRE2
PFTK1 = system: T3, PFTK1
T3 construct: gene CDK14

PHKG1 = system: PHKG1
PHKG2 = system: PHKG2
PIK3C2B = system: PIK3C2B
PIK3C2G = system: PIK3C2G
PIK3CA = system: PIK3CA
PIK3CB = system: PIK3CB
PIK3CD = system: PIK3CD
PIK3CG = system: PIK3CG
PIK4CB = system: T4, PIK4CB
T4 construct: gene PI4KB

PIKFYVE = system: PIKFYVE
PIM1 = system: PIM1
PIM2 = system: PIM2
PIM3 = system: PIM3
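Further: KINOMEscan kinase panel screen.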

SMILES	%Inh (PCTK2)	%Inh (PCTK3)	%Inh (PDGFRA)	%Inh (PDGFRB)	%Inh (PDPK1)	%Inh (PFTAIRE2)	%Inh (PFTK1)	%Inh (PHKG1)	%Inh (PHKG2)	%Inh (PIK3C2B)	%Inh (PIK3C2G)	%Inh (PIK3CA)	%Inh (PIK3CB)	%Inh (PIK3CD)	%Inh (PIK3CG)	%Inh (PIK4CB)	%Inh (PIKFYVE)	%Inh (PIM1)	%Inh (PIM2)	%Inh (PIM3)
CN(C)CCNS(=O)(=O)c1ccc(-c2ccnc3[nH]ccc23)cc1 [GSK977620]	0%	0%	0%	54%	0%	6%	0%	25%	7%	0%	0%	0%	0%	9%	8%	0%	0%	1%	0%	0%
O=C(O)C(F)(F)F.O=c1[nH]ccc2nc(N[C@@H]3CCNC3)nc(Nc3cc(Cl)cc(Cl)c3)c12 [GSK2188764]	22%	25%	46%	94.8%	76%	20%	27%	96.1%	94.7%	13%	18%	7%	25%	43%	53%	56%	20%	44%	0%	66%
Cc1ccc(NC(=O)c2ccc(Cl)c(Cl)c2)cc1-c1ccc(C(=O)Nc2ccncc2)cc1 [GSK1398460]	0%	25%	94.6%	100%	27%	23%	1%	0%	0%	0%	0%	3%	69%	0%	0%	3%	0%	0%	0%	3%
O=C(Nc1n[nH]c2cc(-c3cccs3)ccc12)C1CC1 [SB-731284]	33%	38%	73%	83%	0%	0%	33%	0%	17%	7%	1%	3%	35%	0%	27%	0%	9%	0%	0%	0%
O=C(Nc1n[nH]c2nc(-c3ccccc3O)ccc12)C1CC1 [SB-711880]	5%	15%	0%	0%	0%	5%	0%	17%	100%	14%	0%	0%	0%	0%	17%	24%	30%	0%	0%	0%
Fc1cc(Cl)ccc1Nc1ccnc2cc(-c3ccc(CN4CCOCC4)o3)ccc12 [GW560109]	0%	0%	99.6%	100%	8%	12%	0%	13%	0%	0%	0%	0%	0%	21%	0%	16%	5%	0%	0%	0%
CN(c1ccc2c(c1)nc(NCc1ccccc1)n2C)c1ccnc(Nc2ccc(CS(C)(=O)=O)cc2)n1.Cl [GW811603]	0%	0%	99.8%	100%	0%	38%	0%	8%	0%	0%	0%	0%	41%	0%	29%	26%	50%	0%	0%	0%
CC(C)(C)c1ccc(C(=O)Nc2cn3cc(-n4ccnc4)ccc3n2)cc1	14%	0%	61%	96.9%	1%	8%	10%	40%	13%	0%	32%	0%	3%	0%	4%	2%	5%	7%	0%	0%
CN(C)CCOc1ccc(-c2cc(-c3ccc(Cl)c(O)c3)c(-c3ccncc3)[nH]2)cc1.Cl.Cl [SB-684387]	13%	1%	12%	30%	0%	20%	19%	0%	0%	10%	30%	9%	54%	8%	13%	26%	45%	22%	0%	13%
CCNC(=O)/C=C/c1n[nH]c2cc(Sc3ccccc3C(=O)NC)ccc12	0%	10%	100%	99.9%	6%	0%	13%	14%	19%	0%	1%	13%	21%	0%	36%	0%	1%	35%	5%	0%
Cn1cc(-c2ccc3c(c2)CCN3C(=O)Cc2cc(F)cc(F)c2F)c2c(N)ncnc21 [GSK2634140]	0%	7%	59%	98%	0%	3%	10%	0%	0%	82%	0%	0%	62%	0%	7%	0%	0%	12%	0%	0%
CC(C)c1nc(-c2ccc(F)c(NS(=O)(=O)c3c(F)cccc3F)c2)c(-c2ccnc(Nc3ccc(N4CCOCC4)nc3)n2)s1 [GSK1804250]	94.9%	76%	88%	99.6%	11%	11%	71%	0%	9%	17%	0%	0%	0%	10%	0%	0%	66%	7%	0%	0%
COc1cccc(C2=C(Nc3cccc(O)c3)C(=O)NC2=O)c1 [SB-390771]	0%	6%	0%	20%	0%	14%	22%	0%	0%	0%	0%	0%	0%	0%	0%	10%	0%	26%	0%	0%
Cn1cc(-c2ccc3c(c2)CCN3C(=O)Cc2cc(F)cc(C(F)(F)F)c2)c2c(N)ncnc21 [GSK2635225]	14%	15%	93%	100%	2%	22%	22%	0%	3%	0%	47%	0%	8%	0%	0%	0%	0%	2%	0%	6%
Cc1cc(-c2ccnc(Nc3cccc(C#N)c3)n2)cc(C)c1O [GSK1440913]	55%	43%	4%	60%	0%	24%	18%	27%	15%	0%	24%	1%	0%	47%	67%	97%	90%	0%	0%	0%
Fc1cc(Cl)ccc1Nc1ccnc2cc(-c3ccc(CN4CCSCC4)o3)ccc12 [GW560106]	0%	8%	99.1%	100%	0%	6%	11%	1%	0%	0%	0%	0%	0%	9%	0%	0%	1%	8%	0%	0%
Cc1ccc(O)cc1Nc1ccnc2ccc(C(C)(C)C)cc12 [GW856805]	14%	5%	64%	62%	52%	12%	21%	24%	0%	23%	39%	13%	40%	56%	22%	47%	18%	37%	5%	18%
CN(c1ccc(F)c(NC(=O)c2cccc(OC(C)(C)C#N)c2Cl)c1)c1ccc2nc(NC(=O)C3CC3)sc2n1	0%	0%	97.8%	100%	36%	11%	0%	7%	0%	15%	30%	0%	9%	0%	5%	0%	50%	0%	14%	6%
Cc1nn2c(=O)cc(N3CCO[C@H](C)C3)nc2n1Cc1cccc(Cl)c1Cl [GSK2373693]	0%	8%	1%	65%	0%	9%	5%	0%	0%	99.4%	89%	23%	0%	100%	94%	11%	8%	10%	0%	0%
N#CC1(c2cccc(C(=O)Nc3cccc(Oc4ccc5nc(NC(=O)C6CC6)sc5n4)c3)c2)CC1	0%	1%	99.7%	100%	49%	0%	9%	0%	19%	0%	0%	0%	0%	0%	0%	0%	0%	0%	17%	7%
